# High-throughput results from PubChem.
# Shown are actives, neighbours in structure and some others; about 3.3% of the full set was active somewhere.
# UHRF1 binding = blocks human UHRF1 binding to methylated DNA; UHRF1 binding to methylated oligo, TR-FRET; actives 0.75% (n = 370,000); inhibition, % at 4.4 µM; Q96T88; AID 687016; in the data active = inhibition above about 21%;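 also: UHRF1 SRA domain binding a hemimethylated CpG hairpin DNA probe; 0% = median of test compound wells and 100% = reference inhibitor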
# MBD2 DNA inh = blocks human MBD2 binding to methylated DNA; inhibition, % at 4.4 µM; TR-FRET, MBD2 binding to methylated oligonucleotide; actives 0.31% (n = 370,000); AID 686964; in the data active = inhibition above about 13%
# Target sequence (Q9UBB5 whole entry, looked up): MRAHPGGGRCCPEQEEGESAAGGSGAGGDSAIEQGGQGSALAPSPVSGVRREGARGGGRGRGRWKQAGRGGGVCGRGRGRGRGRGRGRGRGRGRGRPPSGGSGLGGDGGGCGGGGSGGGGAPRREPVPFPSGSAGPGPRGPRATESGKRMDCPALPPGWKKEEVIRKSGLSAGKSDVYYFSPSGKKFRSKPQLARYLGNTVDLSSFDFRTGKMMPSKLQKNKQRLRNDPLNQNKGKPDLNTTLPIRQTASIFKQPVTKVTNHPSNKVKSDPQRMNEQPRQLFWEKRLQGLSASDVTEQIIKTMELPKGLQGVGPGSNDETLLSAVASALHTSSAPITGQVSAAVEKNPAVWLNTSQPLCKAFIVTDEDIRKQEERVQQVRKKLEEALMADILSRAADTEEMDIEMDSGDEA
# PfM18AAP inh = PfM18AAP enzyme inhibition; recombinant PfM18AAP, H-Glu-NHMec fluorogenic cleavage; inhibition, % at 7.35 µM; actives 1.2% (n = 290,000);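 active = inhibition above the campaign mean inhibition over all tested compounds plus 3 SD, cut at about 28% in these data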;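 also: 0% = plate median of test compound wells and 100% = 2 mM ZnCl2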
# PfG6PD inh = PfG6PD (Plasmodium falciparum) enzyme inhibition. inhibition, % at 20 µM. actives 0.78% (n = 350,000). PfGluPho enzyme, NADPH resazurin-diaphorase fluorescence. AID 504690;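 active = inhibition reaching at least a set limit at 20 µM in the primary screen, cut at about 59% in these data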;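 also: 0% = DMSO wells with substrate and 100% = DMSO wells lacking glucose-6-phosphate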
# PRMT1 inh = inhibitors of human PRMT1; recombinant PRMT1, activity-based probe fluorescence polarization; actives 1.3% (n = 370,000); Q99873; inhibition, % at 2.79 µM;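 active = inhibition above about 21% made by adding two undisclosed values, limit read from the data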
# PRMT1 confirm = confirmation of human PRMT1 inhibitors; actives 42% (n = 3,300); AID 687036; inhibition, % at 2.79 µM; recombinant His-PRMT1, activity-based probe fluorescence polarization; shares compounds with PRMT1 inh;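 active = mean inhibition across replicates above the hit cutoff derived for the earlier primary screen, cut at about 22% in these data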
# Numbers without * were called inactive; . = no result shown.
SMILES,UHRF1 binding,MBD2 DNA inh,PfM18AAP inh,PfG6PD inh,PRMT1 inh,PRMT1 confirm
O=C(OC12CCCN(C1)/C(=C/c1ccccc1)C2)C1CCCCC1 (stereo not drawn),3.3,3.1,.,.,2.0,.
CN1CCN(C(=O)/C(=C/c2cccc([N+](=O)[O-])c2)NC(=O)c2ccccc2)CC1,2.5,-2.2,1.5,-2.4,-0.2,.
FC(F)(F)c1ccnc(NCc2ccc(Cl)cc2)n1,-1.0,-2.8,-5.6,3.8,-1.0,.
COCc1cc(N2CCN(C(=O)OC(C)(C)C)C[C@@H]2C)ccc1N1CC[C@H](O)C1,-5.0,-6.8,.,.,58.4*,7.0
COC(=O)CSCc1nc2ccccc2[nH]c1=O,-8.1,0.1,7.7,18.4,34.0*,55.4*
Cc1nnc(SC2CC(=O)N(c3ccccc3)C2=O)s1 (stereo not drawn),0.2,3.3,-37.0,1.9,78.3*,70.0*
Cc1ccc2cc(CN(c3ccccc3C)S(=O)(=O)c3ccccc3)c(=O)[nH]c2c1,6.7,-0.8,-15.5,3.5,1.5,.
NC(=O)SCC(=O)Nc1ccc(Cl)c(Cl)c1,-4.7,-6.0,9.9,9.3,49.2*,94.1*
CC1(C)N=C(SCC(=O)Nc2ccc(Cl)cc2)C(c2ccc(Cl)cc2)=N1,-2.1,-1.9,3.8,15.0,28.4*,10.7
COc1ccc(NC(=O)CSc2ccc(-c3ccco3)nn2)cc1,-1.8,-0.2,-10.7,31.9,37.1*,53.8*
O=C1CSC(=S)N1N=Cc1ccccc1O,-4.7,-1.2,.,47.2,53.1*,73.6*
CCn1cnc2cc(NCc3ccc(OC)cc3)ccc21,-0.4,3.1,14.1,10.7,1.9,.
O=C(OCC(=O)N1N=C(c2ccc(Cl)cc2)CC1c1ccco1)c1cncc(Br)c1 (stereo not drawn),-4.4,-5.3,.,30.1,33.6*,5.4
Cc1nc(C(=O)NNC(=O)c2ccc(Cl)cc2)cs1,-2.9,1.4,3.9,3.3,-1.4,.
COc1ccccc1CNC(=O)C1CCN(S(=O)(=O)c2ccc3c(c2)CC(C)N3C(C)=O)CC1 (stereo not drawn),0.1,-6.0,-3.3,-9.7,0.4,.
CCOc1ccc2nc(SC3CC(=O)N(c4ccc(OC)cc4)C3=O)sc2c1 (stereo not drawn),1.1,-4.2,-14.2,-3.5,7.1,.
O=C(CN1CCC(NC(=O)Nc2ccc3c(c2)OCO3)CC1)Nc1ccc2c(c1)OCCO2,-0.3,-1.1,.,.,4.0,.
N=c1c2c(ccn1CCCc1ccccc1)Oc1ccc3ccccc3c1C2c1ccccc1 (stereo not drawn),17.4,12.5,.,.,-3.2,.
O=C(Nc1nc(-c2ccco2)c(-c2ccco2)s1)C1CCC1,7.1,4.0,16.1,22.2,35.4*,18.9
O=C(CN1C(=O)CC(c2ccco2)Sc2ccccc21)Nc1ccccc1F (stereo not drawn),-1.0,5.5,-2.4,13.0,58.3*,18.6
Cc1ccccc1-n1c(SCc2c(C)noc2C)nnc1-c1cccnc1,0.7,-5.4,1.2,13.2,28.3*,13.1
COc1cccc(C#Cc2c(CO)[nH]c3ccccc23)c1,13.5,8.5,.,32.2,0.8,.
CC(C)(C)S(=O)N1C[C@H]2CC(=O)C=C2[C@@H]1CCO (stereo partly drawn),-0.4,-2.3,.,.,3.3,.
O=C(c1ccc2ncsc2c1)N1CCCCC1,-1.9,0.7,-0.6,-1.4,8.4,.
CCOc1ccc(N2C(=O)CC(NCC#N)C2=O)cc1 (stereo not drawn),-2.4,-7.0,-8.4,-2.4,33.1*,45.7*
SMILES,UHRF1 binding,MBD2 DNA inh,PfM18AAP inh,PfG6PD inh,PRMT1 inh,PRMT1 confirm
COc1ccc(CN(C)S(=O)(=O)c2nnc(NC(=O)c3ccccc3Br)s2)cc1,-4.8,-5.0,4.9,-3.9,-2.5,.
O=C(NNc1nc2cc3c(cc2s1)OCO3)c1cccc(F)c1,-0.7,5.5,26.7,46.2,32.8*,10.7
C/C(=N\NC(=S)NCCc1ccccc1)c1cccs1,0.2,3.9,5.4,12.7,29.3*,11.8
CCOC(=O)C(Sc1nn(C)c(=S)s1)C(C)=O (stereo not drawn),3.4,-0.9,19.4,-8.8,36.3*,1.3
O=C(/C=C/c1ccco1)NC(=S)Nc1ccc(Cl)cn1,3.2,-0.2,8.2,9.4,29.0*,-3.0
Cc1ccccc1CSCC1Nc2ccc(C(=O)NCCc3ccccc3)cc2NC1=O (stereo not drawn),-7.7,1.8,.,14.8,49.2*,65.0*
S=C1NC[C@H](Cc2ccccc2)N1CC1CCN(CCCC2CCCCC2)CC1,-0.1,0.1,.,.,-4.7,.
Oc1ccccc1C=NN1CCCCCC1,2.2,1.8,.,-4.3,0.3,.
CCCN(CC1CC1)C(=O)CNc1nnnn1-c1ccccc1,4.9,2.1,.,.,-3.0,.
O=C(Nc1c2c(nc3ccccc13)CCCC2)c1ccccc1Cl,-1.4,1.9,2.9,9.3,-0.4,.
O=C(Nc1c(-c2ccc(C(F)(F)F)cc2)nc2ncccn12)c1ccc(F)cc1,-2.4,-8.1,.,.,4.2,.
CC(=O)Nc1ccc(C2=NNC(=NCC3CCCO3)SC2)cc1 (stereo not drawn),2.8,2.4,14.7,10.4,40.9*,33.2*
CO[C@@H]1[C@H](O)CC[C@]2(O)CN(c3ccc(F)cc3)[C@](C)([C@H](O)CC=C(C)C)[C@@H]12,0.0,-1.8,.,.,-0.5,.
C/C(=N\Nc1ccc(Cl)c(C(=O)O)c1)c1ccc[nH]1,23.4*,5.3,20.1,15.4,31.6*,5.1
O=C(Nc1ccccc1)N1c2ccccc2SC1c1ccco1 (stereo not drawn),3.7,1.1,.,.,16.0,.
COc1ccc(CCN2C(=O)C=CC2=O)cc1OC,-0.9,-5.4,.,54.0,88.6*,84.5*
COc1ccc2c(Cl)c(C(=O)NN)sc2c1,-1.6,-0.6,0.1,-6.5,-1.0,.
O=C(CSc1ccccc1)NC1CCCCN(Cc2ccc(Cl)cc2)C1=O (stereo not drawn),-1.2,-1.3,.,.,2.2,.
O=C(Nc1nncs1)c1cc(-c2ccco2)nc2ccccc12,-0.5,-3.8,.,39.1,36.1*,8.7
FC(F)(F)c1cccc(N2CCN(C3=Nc4ccccc4Sc4ccccc43)CC2)c1,1.3,0.4,.,.,1.7,.
Cn1c(=O)c(=O)n(C)c2cc(N3CCOCC3)c(NS(=O)(=O)c3ccc([N+](=O)[O-])cc3)cc21,0.8,1.0,26.6,51.5,25.0*,14.8
Cc1ccc(OCCCC(=O)N(C)CC(=O)Nc2ccccc2Cl)cc1,-0.9,-3.8,.,6.6,2.5,.
Cn1c(=O)c2ncn(CC(=O)O)c2n(C)c1=O,2.9,-1.2,-2.7,0.8,1.7,.
COc1ccc(OC)c(-n2c(=S)[nH]c3c(sc(=S)n3-c3ccccc3C)c2=O)c1,-0.6,4.2,-0.4,43.0,48.1*,3.2
